A short description of assay [1]: EMT-state selective cytotoxicity in co-culture – imaging, PC-3E GFP, TEM4-18 mCherry, primary screen (AID 1345086;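 active = compounds killing one labelled cell type while sparing the other, by normalised counts and ratio limits, not self-fluorescent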;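 as to all read-outs here: cells exposed to compound for 72 h before imaging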;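 as to red/green cell ratio (normalised): normalised mesenchymal count divided by normalised epithelial count so high means epithelial killing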). To be noted: PC-3E GFP / TEM4-18 mCherry co-culture, imaging cell counts, at 1 µM; for red/green cell ratio (normalised): actives lie on both sides, counts scaled to control wells, 1 = unselective.
In assay [2] the test system is Neuropilin-2 / VEGF-C interaction (human). As to the kind of experiment: small molecules blocking Neuropilin-2/VEGF-C interaction – biochemical, microplate binding format, z-score (AID 743281). The note with it: microplate NRP2/VEGF-C binding assay; stronger effect = lower value.
Assay [3] is described as follows: modulation of C. elegans fzo-1 (AID 1259413).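 Also: fzo-1 mutant C. elegans worms in liquid wells.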 To be noted: C. elegans fzo-1 modulator screen, mean read-out; stronger effect = higher value.
Assay [4] can be described thus: P. berghei load reduction in hepatocytes – cell-based, HepG2, luciferase luminescence, HepG2 viability, primary screen (AID 624349; in the data active = parasite load remaining mostly below about 12%, no sharp cut-off; inactive = mostly above about 10%;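 also: 100% = mean of DMSO negative control wells on the same plate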). To be noted: P. berghei liver stage in HepG2, luciferase luminescence, concentration not given here; parasite load remaining: stronger effect = lower value; viability: measured here: HepG2 viability without parasites.
Assay [5] can be described thus: signal quenchers or enhancers, Cy5 substrate/SSB – biochemical, NIH Clinical Collection, E. coli SSB, artefact control for HCV NS3 helicase inhibitor project (AID 743268). The note with it: Cy5-oligo bound E. coli SSB, fluorescence interference.
Assay [6] has as its system Hepatitis C virus NS3 helicase. Description: blockers of NS3h binding to DNA – biochemical, fluorescence polarization, NIH Clinical Collection, primary screen (AID 743270). The note with it: NS3 helicase binding to Cy5-dT15 DNA, stronger effect = higher value, concentration not given here. (In general: Polarisation of emitted light reports the rotation of a fluorescent probe.)
Assay [7] deals with Single-stranded DNA-binding protein (Escherichia coli (strain K12)) (UniProt P0AGE0). Description: SSB-ssDNA binding inhibitors – biochemical, fluorescence polarization, NIH Clinical Collection, counter-screen for HCV NS3 helicase inhibitor project (AID 743271; in the data active = inhibition above about 28%). The note with it: E. coli SSB-DNA binding, stronger effect = higher value, concentration not given here.
A short description of assay [8]: compounds distorting NS3 helicase fluorescence signal – biochemical, NIH Clinical Collection, artefact control for HCV NS3 helicase inhibitor project (AID 743272).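 Also: HCV NS3 helicase with a Cy5 labelled single stranded DNA probe.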 To be noted: fluorescence interference counterscreen, HCV NS3 helicase assay; stronger effect = lower value.
Where [9] appears, read: measured here: epithelial PC-3E GFP cell survival.
The mark [10] stands for this setting: measured here: mesenchymal TEM4-18 mCherry cell survival.

The term viability denotes the share of living cells, or the viability signal relative to a control. By inhibition is commonly meant the drop in the measured response relative to a control, in per cent.

SMILES strings stand for the structures. Calls of active or inactive are those of the source. Unless noted, no rule for the calls is given here.

As for `Cc1ccc([C@H](C)CC(=O)N2C(=S)O[C@H]3Cc4ccccc4[C@H]32)cc1`, the red/green cell ratio (normalised) in assay [1] was 0.95 (inactive). Moreover, the normalised cell number in assay [1] (setting [9]) is 1.05; in assay [1] (setting [10]) it was 1.

Regarding `COC1=C(O)C(=O)c2c(cc3oc(C(C)=O)c(O)c3c2O)C1=O`, in assay [1], the red/green cell ratio (normalised) is 1.19 (inactive). Moreover, the normalised cell number in assay [1] (setting [9]) was 0.94; in assay [1] (setting [10]), 1.12.

With `CC[C@H]1OC(=O)[C@H](C)C(=O)[C@H](C)[C@@H](O[C@@H]2O[C@H](C)C[C@H](N(C)C)[C@H]2O)[C@](C)(OC)C[C@@H](C)C(=O)[C@H](C)[C@@H]2N(CCCCn3cnc(-c4cccnc4)c3)C(=O)OC21C` (stereo partly specified), in assay [2], the result was inactive. The mean signal in assay [3] is 205 (inactive).

Turning to `COC1=CC(=O)C(C)=C(C[C@@H](C)O)C1=O`, in assay [1], the red/green cell ratio (normalised) is 1.12 (inactive). Moreover, the normalised cell number in assay [1] (setting [9]) came out at 0.99; in assay [1] (setting [10]), 1.11.

Take `CC(=O)O[C@]1(C(C)=O)CC[C@H]2[C@@H]3C=C(C)C4=CC(=O)CCC4(C)[C@H]3CCC21C` (stereo partly specified): the compound was classed as inactive in assay [2]. Moreover, in assay [3], the mean signal is 261 (inactive).

In the case of `C#C[C@]1(O)CC[C@H]2[C@@H]3CCc4cc(OC)ccc4[C@H]3CCC21C` (stereo partly specified), in assay [2], the call was inactive. The mean signal in assay [3] was 241 (inactive).

`CO[C@H]1C=CO[C@@]2(C)Oc3c(C)c(O)c4c(O)c(c(/C=N/N5CCN(C6CCCC6)CC5)c(O)c4c3C2=O)NC(=O)/C(C)=C\C=C[C@H](C)[C@H](O)[C@@H](C)[C@@H](O)[C@@H](C)[C@H](OC(C)=O)[C@@H]1C`: the result in assay [2] was inactive. For the same compound, the mean signal in assay [3] was 288 (inactive).

Regarding `CC(C)(C)NC(=O)[C@H]1CC[C@H]2[C@@H]3CC[C@H]4NC(=O)C=CC4(C)[C@H]3CCC12C` (stereo partly specified), the compound was called inactive in assay [2]. The mean signal in assay [3] was 247 (inactive).

With `COc1cc(CNC(=O)CCCC/C=C\C(C)C)ccc1O`, the parasite load remaining in assay [4] was 83.7% (inactive). This compound also came in with a viability in assay [4] of 75.2%. In addition, the fluorescence ratio in assay [5] was 0.95 (inactive); in assay [8], 0.9 (inactive). Also, the inhibition is -6.73% (inactive) in assay [6] and 1.44% (inactive) in assay [7]. In addition, the z-score in assay [2] is 1.86 (inactive). Besides, the mean signal in assay [3] was 250 (inactive).

For `CC#C[C@]1(O)CC[C@H]2[C@@H]3CCC4=CC(=O)CCC4=C3[C@@H](c3ccc(N(C)C)cc3)CC21C` (stereo partly specified), the compound was classed as inactive in assay [2]. For the same compound, in assay [3], the mean signal is 225 (inactive).

For the compound `CC(=O)[C@H]1CC[C@H]2[C@@H]3CCC4=CC(=O)CCC4(C)[C@H]3CCC12C` (stereo partly specified), the call in assay [2] was inactive. The mean signal in assay [3] was 279 (inactive).

On to `CC(C)=CCCC(C)[C@@H]1CC[C@]2(C)C3=C(CC[C@@]12C)C1(C)CC[C@H](O)C(C)(C)C1CC3` (stereo partly specified), for which, in assay [1], the red/green cell ratio (normalised) is 0.9 (inactive). For the same compound, the normalised cell number in assay [1] (setting [9]) stood at 1.09; in assay [1] (setting [10]) it was 0.98.

With `CC12CC[C@@H]3c4ccc(OS(=O)(=O)O)cc4CC[C@H]3[C@@H]1CCC2=O` (stereo partly specified), the compound was classed as inactive in assay [2]. In assay [3], the mean signal was 260 (inactive).

For the compound `C#C[C@]1(O)CC[C@H]2[C@@H]3CCC4=CC(=O)CC[C@@H]4[C@H]3CCC21CC` (stereo partly specified), the call in assay [2] was inactive. For the same compound, the mean signal in assay [3] is 225 (inactive).

For the compound `C#C[C@]1(O)CC[C@H]2[C@@H]3[C@H](C)CC4=C(CCC(=O)C4)[C@H]3CCC21C` (stereo partly specified), the result in assay [2] was inactive. Besides, in assay [3], the mean signal is 249 (inactive).

In the case of `C=C1/C(=C\C=C2/CCCC3(C)[C@@H]([C@H](C)/C=C/[C@@H](O)C4CC4)CC[C@@H]23)C[C@@H](O)C[C@@H]1O` (stereo partly specified), the call in assay [2] was inactive. The mean signal in assay [3] is 277 (inactive).

For `C/C=C1/[C@H]2C=C(C)C[C@]1(N)c1ccc(=O)[nH]c1C2`, in assay [2], the call was inactive. Besides, the mean signal in assay [3] was 229 (inactive).

As to `O=C1N[C@H](C(=O)O)CS1`, in assay [4], the parasite load remaining was 95.8% (inactive). Further, the viability in assay [4] was 70.6%. For the same compound, the fluorescence ratio in assay [5] is 1.02 (inactive); in assay [8], 0.96 (inactive). Moreover, the results for the inhibition in assay [6] and in assay [7] were -3.56% (inactive) and -3.18% (inactive), respectively. In addition, in assay [2], the z-score was -0.587 (inactive). The mean signal in assay [3] was 242 (inactive).

`C#C[C@]1(O)CC[C@H]2[C@@H]3CCc4cc(O)ccc4[C@H]3CCC21C` (stereo partly specified): in assay [2], the result was inactive. Further, the mean signal in assay [3] was 242 (inactive).

Consider `C=CC1=C(C(=O)O)N2C(=O)[C@@H](NC(=O)/C(=N/OCC(=O)O)c3csc(N)n3)[C@H]2SC1`, for which the compound was classed as inactive in assay [2]. For the same compound, the mean signal in assay [3] was 257 (inactive).

Take `CO/N=C1/C[C@]2(C[C@@H]3C[C@@H](C/C=C(\C)C[C@@H](C)/C=C/C=C4\COC5[C@H](O)C(C)=C[C@@H](C(=O)O3)[C@]45O)O2)O[C@H](/C(C)=C/C(C)C)[C@H]1C` (stereo partly specified): in assay [1], the red/green cell ratio (normalised) is 1.32 (inactive). The normalised cell number in assay [1] (setting [9]) is 1; in assay [1] (setting [10]), 1.32.

With `CC(=O)O[C@H]1C[C@@H]2CC[C@@H]3[C@H](CCC4(C)[C@H]3C[C@H]([N+]3(C)CCCCC3)[C@@H]4OC(C)=O)C2(C)C[C@@H]1N1CCCCC1` (stereo partly specified), in assay [2], the outcome was inactive. In addition, in assay [3], the mean signal is 285 (inactive).

As for `C=CC[C@@H]1/C=C(\C)C[C@H](C)C[C@H](OC)[C@H]2OC(O)(C(=O)C(=O)N3CCCC[C@H]3C(=O)O[C@H](/C(C)=C/[C@@H]3CC[C@@H](O)[C@H](OC)C3)[C@H](C)[C@@H](O)CC1=O)[C@H](C)C[C@@H]2OC`, the compound was classed as inactive in assay [2]. In addition, the mean signal in assay [3] is 274 (inactive).

As for `CC(=O)OC12CO[C@@H]1C[C@H](O)[C@@]1(C)C(=O)[C@H](O)C3=C(C)[C@@H](OC(=O)[C@H](O)[C@@H](NC(=O)OC(C)(C)C)c4ccccc4)CC(O)([C@@H](OC(=O)c4ccccc4)[C@H]21)C3(C)C` (stereo partly specified), in assay [2], the compound was called inactive. Besides, in assay [3], the mean signal was 256 (inactive).

`CO[C@H]1C=CO[C@@]2(C)Oc3c(C)c(O)c4c(O)c(c5c(nc6cc(C)ccn65)c4c3C2=O)NC(=O)/C(C)=C\C=C[C@H](C)[C@H](O)[C@@H](C)[C@@H](O)[C@@H](C)[C@H](OC(C)=O)[C@@H]1C`: the call in assay [2] was inactive. For the same compound, the mean signal in assay [3] was 289 (inactive).

Take `CC12CC[C@@H]3c4ccc(O)cc4CC[C@H]3[C@@H]1CC[C@@H]2O` (stereo partly specified): the outcome in assay [2] was inactive. The mean signal in assay [3] is 233 (inactive).

On to `OC[C@H]1O[C@@H](n2cnc3c(N[C@H]4CCC[C@@H]4O)ncnc32)[C@@H](O)C1O` (stereo partly specified), for which the parasite load remaining in assay [4] is 54.4% (inactive). The viability in assay [4] turned out to be 67.3%. The fluorescence ratio in assay [5] is 1.01 (inactive); in assay [8], 0.98 (inactive). Further, the inhibition in assay [6] is -1.09% (inactive); in assay [7], -2.76% (inactive). Also, in assay [2], the z-score was -0.495 (inactive). The mean signal in assay [3] was 261 (inactive).

Consider `C[C@@H]1CCC2[C@](C)(CO)[C@@H](O)CC[C@]2(C)[C@@]12CC[C@@](CO)(CCO)O2` (stereo partly specified), for which the red/green cell ratio (normalised) in assay [1] was 0.93 (inactive). The values for the normalised cell number in assay [1] (setting [9]) and in assay [1] (setting [10]) were 1.01 and 0.94, respectively.

On to `C[C@@H]1C[C@H]2[C@@H]3CCC4=CC(=O)C=CC4(C)[C@@]3(F)[C@@H](O)CC2(C)[C@H]1C(=O)CO` (stereo partly specified), for which the outcome in assay [2] was inactive. In assay [3], the mean signal was 245 (inactive).

Regarding `CC12C=CC(=O)C=C1CC[C@@H]1[C@@H]2[C@@H](O)CC2(C)[C@H]1CC[C@]2(O)C(=O)COC(=O)CCC(=O)O` (stereo partly specified), the result in assay [2] was inactive. Besides, the mean signal in assay [3] was 283 (inactive).

Regarding `Cc1cc(O)c(C(=O)c2c(O)cccc2O)c(C(=O)O)c1`, the red/green cell ratio (normalised) in assay [1] is 0.99 (inactive). The figures for the normalised cell number in assay [1] (setting [9]) and in assay [1] (setting [10]) were 1.15 and 1.14, respectively.

As for `CC(=O)O[C@H]1CCC2(C)C3=C(CCC2C1(C)C)[C@@]1(C)CC[C@@H](C(C)CCC=C(C)C)[C@]1(C)CC3` (stereo partly specified), the red/green cell ratio (normalised) in assay [1] was 1.21 (inactive). In addition, the results for the normalised cell number in assay [1] (setting [9]) and in assay [1] (setting [10]) were 0.67 and 0.81, respectively.

`CCOC(=O)O[C@]1(C(=O)OCCl)CC[C@H]2[C@@H]3CCC4=CC(=O)C=CC4(C)[C@H]3[C@@H](O)CC21C` (stereo partly specified): the compound was called inactive in assay [2]. Besides, the mean signal in assay [3] was 256 (inactive).

For the compound `CC12CCC(=O)C=C1CC[C@@H]1[C@@H]2[C@@H](O)CC2(C)[C@@H](C(=O)CO)CC[C@@H]12` (stereo partly specified), the call in assay [2] was inactive. Also, the mean signal in assay [3] was 250 (inactive).

In the case of `CCC(=O)O[C@]1(C(=O)SCF)[C@H](C)C[C@H]2[C@@H]3C[C@H](F)C4=CC(=O)C=CC4(C)[C@@]3(F)[C@@H](O)CC21C` (stereo partly specified), the compound was called inactive in assay [2]. In addition, the mean signal in assay [3] was 245 (inactive).

Source of the values: PubChem BioAssay.
